Counter-ions that a name gives are not always drawn.
Key:
Settings in all cases: 10 µM; exposure time 6 h
[1] = tested on: Danio rerio larvae (5 dpf); experiment: difference in excitability vs DMSO (percentage points); higher = more excitable than DMSO
Summary of the method: (§1)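 Wild-type zebrafish larvae at 5 dpf were kept in 96-well plates and exposed for 6 h to 100 µL egg water holding library compound at a final concentration of 10 µM. From 3 h into exposure, the plates were held at 28.5 ℃ and photographed every 6 s through a 3-h programme of moving lines and 100 ms, 400Hz tones. Each behaviour was scored by Z-LaP Tracker, a DeepLabCut model, and averaged over 48 larvae per compound. Every value gives the compound mean minus the vehicle control mean, in percentage points.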

[2] = tested on: Danio rerio larvae (5 dpf); experiment: difference in startle response vs DMSO (percentage points); higher = stronger startle than DMSO
Summary of the method: as §1

[3] = tested on: Danio rerio larvae (5 dpf); experiment: difference in activity during first hour vs DMSO (percentage points); higher = more activity than DMSO
Summary of the method: as §1

[4] = tested on: Danio rerio larvae (5 dpf); experiment: difference in habituation to acoustic stimuli vs DMSO (percentage points); higher = more habituation than DMSO
Summary of the method: as §1

[5] = tested on: Danio rerio larvae (5 dpf); experiment: difference in combined optomotor response to red, green and blue moving lines vs DMSO (percentage points); higher = stronger optomotor response than DMSO
Summary of the method: as §1

Row | Structure (SMILES) | difference in excitability [1] | difference in startle response [2] | difference in activity during first hour [3] | difference in habituation to acoustic stimuli [4] | difference [5]
1 | C#CCN(C)[C@H](C)Cc1ccccc1 [R-(-)-Deprenyl (hydrochloride)] | -5.66 | -0.482 | -5.84 | 6.14 | 1.17
2 | CC[C@@H](C(N)=O)N1CCCC1=O [Levetiracetam] | 1.51 | 0.691 | 2.97 | 4.14 | 4.89
3 | COc1cc2c(cc1OC)C1CC(=O)C(CC(C)C)CN1CC2 (stereo not given) [Tetrabenazine] | 25.1 | 3.39 | 9.5 | -2.68 | -3.98
4 | O=P1(NCCCl)OCCCN1CCCl (stereo not given) [Ifosfamide] | 10 | -6.24 | -5.39 | 2.26 | 2.77
5 | NCC1(CC(=O)O)CCCCC1 [Gabapentin] | -1.43 | 8.77 | 13.9 | 2.43 | 6.89
6 | CC(O)(CS(=O)(=O)c1ccc(F)cc1)C(=O)Nc1ccc(C#N)c(C(F)(F)F)c1 (stereo not given) [Bicalutamide] | -0.599 | 4.36 | 0.23 | 6.4 | 9.87
7 | CN1[C@@H]2CC[C@H]1C[C@@H](OC(=O)C(CO)c1ccccc1)C2 (stereo not given in full) [Atropine] | -7.7 | -5.16 | -10.3 | -0.323 | -1.56
8 | CC1=C[C@]23C(=O)[C@@H](C=C(CO)[C@@H](O)[C@]2(O)[C@H]1O)[C@H]1[C@@H](C[C@H]3C)C1(C)C [Ingenol] | 8.75 | 2.54 | -2.63 | 4.35 | -0.622
9 | CC(C)N(CCC(C(N)=O)(c1ccccc1)c1ccccn1)C(C)C (stereo not given) [Disopyramide] | 5.49 | -1.52 | 13.6 | 4.14 | 9.12
10 | O=C(O[C@H]1C[N+]2(CCCOc3ccccc3)CCC1CC2)C(O)(c1cccs1)c1cccs1 [Aclidinium (bromide)] | -0.582 | -8.56 | -5.04 | -1.38 | -3.58
11 | C[C@H](N)[C@H](O)c1ccc(O)c(O)c1 [Levonordefrin] | 2.43 | -2.28 | 3.36 | -5.57 | -0.226
12 | CN1C[C@H](C(=O)N[C@]2(C)O[C@@]3(O)[C@@H]4CCCN4C(=O)[C@H](Cc4ccccc4)N3C2=O)C[C@@H]2c3cccc4[nH]cc(c34)C[C@H]21 [Dihydroergotamine (mesylate)] | 16.4 | 11.9 | -6.95 | -1.86 | 2.36
13 | N[C@@H](Cc1ccc(N(CCCl)CCCl)cc1)C(=O)O [Melphalan] | 10.9 | 1.5 | -4.46 | -1.58 | 7.41
14 | C[N+]1(C)[C@@H]2C[C@@H](OC(=O)[C@H](CO)c3ccccc3)C[C@H]1[C@@H]1O[C@@H]12 [Methylscopolamine (bromide)] | -2.02 | 0.0162 | -10 | -2.49 | 0.657
15 | Cn1c(CCCC(=O)O)nc2cc(N(CCCl)CCCl)ccc21 [Bendamustine (hydrochloride)] | 1.71 | -1.73 | 2 | -3.41 | -1.37
16 | C[N@+]1(CC2CC2)CC[C@]23c4c5ccc(O)c4O[C@H]2C(=O)CC[C@@]3(O)[C@H]1C5 [Methylnaltrexone (bromide)] | 3.91 | -0.955 | 8.76 | 7.78 | -7.48
17 | O=[N+]([O-])O[C@H]1CO[C@H]2[C@@H]1OC[C@H]2O[N+](=O)[O-] [Isosorbide Dinitrate] | 5.95 | 10.4 | 2.6 | 1.13 | 5
18 | CN1[C@@H]2C[C@@H](OC(=O)[C@H](CO)c3ccccc3)C[C@H]1[C@@H]1O[C@@H]12 [Scopolamine (hydrobromide)] | 4.44 | 2.53 | -2.69 | -4.87 | 2.89
19 | O=C1CC[C@@]2(O)[C@H]3Cc4ccc(O)c5c4[C@@]2(CCN3CC2CC2)[C@H]1O5 [Naltrexone (hydrochloride)] | 12.7 | 5.18 | 13.3 | 2.13 | 7.87
20 | NCC(CC(=O)O)c1ccc(Cl)cc1 (racemic) [(±)-Baclofen] | -0.88 | 5.35 | 13.9 | -0.192 | 6.84
21 | O=C(O[C@H]1C[C@H]2CC[C@@H](C1)[N+]21CCCC1)C(O)(c1ccccc1)c1ccccc1 [Trospium (chloride)] | -11.2 | -0.27 | 1.73 | -0.832 | -4.92
22 | Cc1cccc([C@H](C)c2c[nH]cn2)c1C [Dexmedetomidine (hydrochloride)] | 3.34 | 6.43 | -24.1 | -7.14 | -16.9
23 | CC(NC(C)(C)C)C(=O)c1cccc(Cl)c1 (stereo not given) [Bupropion (hydrochloride)] | -1.99 | -4.01 | -3.52 | 2.84 | -2.98
24 | C=CCN1CC[C@]23c4c5ccc(O)c4O[C@H]2C(=O)CC[C@@]3(O)[C@H]1C5 [Naloxone (hydrochloride)] | 12.1 | -4.15 | 1.81 | 1.98 | 9.16
25 | CCOC(=O)CC(SP(=S)(OC)OC)C(=O)OCC (stereo not given) [Malathion] | 21.4 | 5.73 | -5.37 | 1.62 | 14.9
26 | COc1ccc2c(c1)[C@]13CCCC[C@@H]1[C@H](C2)N(C)CC3 [Dextromethorphan (hydrobromide hydrate)] | 18.6 | 1.65 | -16 | -4.55 | -8.83

Row | Structure (SMILES) | difference in excitability [1] | difference in startle response [2] | difference in activity during first hour [3] | difference in habituation to acoustic stimuli [4] | difference [5]
27 | Nc1ncnc2c1ncn2CCOCP(=O)(O)O [Adefovir] | -0.414 | 3.47 | 19.5 | -0.786 | 6.79
28 | CC(C)C[C@H]1C(=O)N2CCC[C@H]2[C@]2(O)O[C@](NC(=O)[C@@H]3C[C@@H]4c5cccc6[nH]cc(c56)C[C@H]4N(C)C3)(C(C)C)C(=O)N12.CC(C)[C@@]1(NC(=O)[C@@H]2C[C@@H]3c4cccc5[nH]cc(c45)C[C@H]3N(C)C2)O[C@@]2(O)[C@@H]3CCCN3C(=O)[C@H](Cc3ccccc3)N2C1=O.CC(C)[C@H]1C(=O)N2CCC[C@H]2[C@]2(O)O[C@](NC(=O)[C@@H]3C[C@@H]4c5cccc6[nH]cc(c56)C[C@H]4N(C)C3)(C(C)C)C(=O)N12.CCC(C)[C@H]1C(=O)N2CCC[C@H]2[C@]2(O)O[C@](NC(=O)[C@@H]3C[C@@H]4c5cccc6[nH]cc(c56)C[C@H]4N(C)C3)(C(C)C)C(=O)N12 [Ergoloid (mesylates)] | 8.62 | 4.7 | -1.3 | 2.76 | -3.42
29 | O=P1(N(CCCl)CCCl)NCCCO1 (stereo not given) [Cyclophosphamide (hydrate)] | -1.55 | -0.479 | 2.35 | -0.439 | 2.91
30 | CC(N)Cc1ccc(O)cc1 (stereo not given) [4-hydroxy Amphetamine (hydrochloride)] | 2.21 | -1.49 | 5.37 | 0.612 | -2.78
31 | COc1cc([C@@H]2c3cc4c(cc3[C@H](O)[C@H]3COC(=O)[C@H]23)OCO4)cc(OC)c1OC [Podophyllotoxin] | 12.7 | -7.15 | -1.85 | 2.01 | 7.28
32 | CN(C)C(=O)Oc1cccc([N+](C)(C)C)c1 [Neostigmine (methyl sulfate)] | -10.3 | 0.754 | 11.2 | 5.23 | 17
33 | C[N+]1(C)CCCC(OC(=O)C(O)(c2ccccc2)c2ccccc2)C1 (stereo not given) [Mepenzolate (bromide)] | 0.196 | -4.42 | 2.16 | -0.492 | -1.25
34 | CC(=O)O[C@H]1C[C@@H]2CC[C@@H]3[C@H](CC[C@@]4(C)[C@H]3C[C@H]([N+]3(C)CCCCC3)[C@@H]4OC(C)=O)[C@@]2(C)C[C@@H]1[N+]1(C)CCCCC1 [Pancuronium (bromide hydrate)] | 15.9 | 4.02 | -3.48 | -0.432 | 5.41
35 | ClC1C(Cl)C(Cl)C(Cl)C(Cl)C1Cl (stereo not given) [γ-Lindane] | 7.5 | 11.9 | 1.64 | -7.56 | -16.7
36 | CCN(C(C)=O)c1cccc(-c2ccnc3c(C#N)cnn23)c1 [Zaleplon] | -3.98 | -8.07 | 5.81 | -1.42 | -10.8
37 | CCN(C)C(=O)Oc1cccc([C@H](C)N(C)C)c1 [Rivastigmine (tartrate)] | 0.964 | 4.99 | -2.5 | -3.03 | 5.01
38 | CC(C)C[C@H]1C(=O)N2CCC[C@H]2[C@]2(O)O[C@](NC(=O)[C@@H]3C=C4c5cccc6[nH]c(Br)c(c56)C[C@H]4N(C)C3)(C(C)C)C(=O)N12 [Bromocriptine (mesylate)] | 22.1 | -1.2 | 30.9 | -9.36 | -3.6
39 | O=C(O)CCCc1ccc(N(CCCl)CCCl)cc1 [Chlorambucil] | 12.6 | 1.74 | 5.75 | -1.6 | -10.5
40 | N.N.[Cl][Pt][Cl] [Cisplatin] | -2.35 | -10 | -16.8 | -5.63 | -0.233
41 | COc1cc2c(c(OC)c1OC)-c1ccc(OC)c(=O)cc1[C@@H](NC(C)=O)CC2 [Colchicine] | -4.48 | -0.112 | 1.93 | 2.9 | 4.29
42 | O=c1[nH]c2ccccc2n1C1CCN(CCCC(c2ccc(F)cc2)c2ccc(F)cc2)CC1 [Pimozide] | -5.57 | 7.75 | -5.44 | -11 | -13.5
43 | COc1ccc(C(CN(C)C)C2(O)CCCCC2)cc1 (stereo not given) [Venlafaxine (hydrochloride)] | 16.6 | -10.3 | -21.1 | -5.65 | -7.48
44 | N[C@@H]1C[C@H]1c1ccccc1 [Tranylcypromine (hydrochloride)] | -4.31 | -7.1 | -15.2 | -1.86 | 1.86
45 | CCOC(=O)c1cncn1[C@H](C)c1ccccc1 [Etomidate] | -7.08 | 15.9 | -22.2 | -6.98 | -19.2
46 | C=CCN1CC[C@]23c4c5ccc(O)c4O[C@H]2[C@@H](OCCOCCOCCOCCOCCOCCOCCOC)CC[C@@]3(O)[C@H]1C5 [Naloxegol (oxalate)] | 3.05 | 1.93 | 7.65 | 5.19 | -4.82
47 | Nc1ccncc1 [4-Aminopyridine] | 5.12 | 6.44 | 9.5 | -2.32 | 10.7
48 | CN(C)C(=O)Oc1ccc[n+](C)c1 [Pyridostigmine (bromide)] | -1.66 | -2.73 | -1.82 | 4.7 | 2.09
49 | C=C1C[C@@H]2[C@H](CC[C@]3(C)C(=O)CC[C@@H]23)[C@@]2(C)C=CC(=O)C=C12 [Exemestane] | 14.1 | 0.844 | -8.29 | -0.126 | 3.59
50 | C[C@]12CC[C@H](O)CC1=CC[C@@H]1[C@@H]2CC[C@]2(C)C(=O)CC[C@@H]12 [Dehydroepiandrosterone] | 19 | -2.18 | -15.8 | 1.51 | 6.05
51 | C=CCN1C[C@H](C(=O)N(CCCN(C)C)C(=O)NCC)C[C@@H]2c3cccc4[nH]cc(c34)C[C@H]21 [Cabergoline] | 13.2 | -8.8 | -4.41 | 5.57 | -3.78

Source: the supplement of paper PMC10515830
